# A selection: hits, their analogues and other compounds. The true share with any hit is near 3.5%.
# Pf apPOL block: Pf-apPOL inhibitors, biochemical, fluorescence; Recombinant Pf-apPOL, molecular beacon fluorescence, 1.5 h; inhibition, % at 10 µM; AID 1794808, 2022; hit rate 0.25% among 210,000
# mHTT-CaM PPI inh: mutant huntingtin-calmodulin interaction inhibitors – biochemical, AlphaScreen, primary screen; P42858; AlphaScreen His-mHTT/GST-CaM binding, luminescence; inhibition, % at 15 µM; hit rate 3.6% among 190,000; AID 1671202, 2021;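 further: 0% = both proteins with DMSO and 100% = one protein alone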
# Numbers without * were called inactive; x = not tested or not shown. No stated cut-off is given here; in the data, active means inhibition above about 50%; inactive means the rest.
SMILES,Pf apPOL block,mHTT-CaM PPI inh
O=C(c1ccc(Cl)cc1Cl)N1CCN(c2ccc(F)cc2)CC1,-2,1
COc1cccc2cc(C(=O)Nc3ccc(N4CCCN(C(=O)C5CC5)CC4)cc3)oc12,4,61*
COc1cccc2cc(C(=O)NC(C)(C)C(C)(C)C)c(=O)oc12,-8,-13
O=c1nc2n(-c3cccc(Br)c3)c3ccccc3cc-2c(=O)[nH]1,2,2
Brc1ccc2c(c1)OCCOCCOc1ccc(Br)cc1OCCO2,2,-12
CCCNC(=O)N1CCc2cn(CCOC)c3cccc(c23)C1,-2,-6
NC(=O)c1ccc(-c2ccc(N3C(c4ccsc4)=Cc4ccc(F)cc4C3CC(=O)c3ccco3)cc2)cc1 (configuration not stated),-2,58*
Cc1[nH]c2ccccc2c1C=C1C(=O)OC2(CCCCC2)OC1=O,-11,9
O=C(NCCN1CCCCCC1)C1CCCN(c2ccncc2)C1 (configuration not stated),8,34
O=C(NCCCN1CCN(c2ccc(F)cc2)CC1)C1CCCN(c2ccncc2)C1 (configuration not stated),1,0
CCCNC(C)c1nc2ccccc2c(=O)n1C (configuration not stated),-4,-1
COc1ccc(N(CC(=O)N2CCC(C)CC2)S(=O)(=O)c2ccccc2[N+](=O)[O-])c(OC)c1,-9,27
Cc1ccc(C)c(-c2coc(-c3ccc(N)cc3)n2)c1,-1,53*
CCn1cc2c3c(cccc31)CN(C(=O)CCc1ccc(OC)cc1)CC2,-4,58*
O=C(Cc1nc(-c2cccnc2)n[nH]1)Nc1ccc(F)cc1,-1,-3
O=C(Nc1c2c(nn1-c1cccc(Cl)c1)CSC2)c1ccco1,-1,67*
Cc1cc(C)cc(S(=O)(=O)N2CCCC(C)(C(=O)NCc3ccc(F)cc3)C2)c1 (configuration not stated),0,52*
Cc1ccc(CNC(=O)c2ccc(Cl)cc2Cl)cc1,65*,-7
COc1cccc(C2CC(c3cc(C)ccc3C)=NN2C(=O)CN2CCCCC2)c1 (configuration not stated),-7,67*
Cc1nc2cccnc2n1C1CCN(C(=O)Cc2cccs2)C1 (configuration not stated),6,9
Cc1ccc(C2C3=C(Nc4ncnn42)c2ccccc2OC3c2cccc(F)c2)cc1 (configuration not stated),-7,53*
CCn1c(-c2cc(NC(=O)c3ccoc3)n[nH]2)cc2ccccc21,-1,32
C=C(C)CN(CC)Cc1ccccc1OC,-9,-1
O=C(CN(c1ccc(Cl)cc1Cl)S(=O)(=O)c1ccccc1)NCc1cccnc1,-13,9
Cc1cccc(CNC(=O)c2nn(C)c3c2CN(C(=O)c2cccc(Cl)c2)CC3)c1,-9,76*
SMILES,Pf apPOL block,mHTT-CaM PPI inh
COc1cccc(NC(=O)c2cccc(N3CCNC(c4ccccc4)C3)n2)c1 (configuration not stated),-6,16
Cc1ccc(NC(=O)c2cnc3n(c2=O)CCS3)c(Br)c1,-6,-2
O=C(COc1ccccc1)Nc1nc2c(s1)CN(S(=O)(=O)c1ccccc1)CC2,-5,3
O=C(COc1ccc2c(c1)C(=O)CC2)NCCc1c[nH]c2ccccc12,-12,-5
CC(=O)NC1=NN(C(C)=O)C2(S1)C(=O)N(C(C)=O)c1ccccc12 (configuration not stated),-3,5
Oc1ccc(Br)c2c1NC(c1ccc(Cl)cc1)C1CC=CC21 (configuration not stated),-1,100*
O=C(Cc1ccccc1)NC1CCCCCC1,-4,-5
O=C(c1c(F)cccc1Cl)N1CCCC(c2nnc(-c3ccccc3F)s2)C1 (configuration not stated),-10,-4
COc1ccc(NC(=O)CSc2ncccn2)cc1,2,-2
COc1ccc(OC)c(NC(=O)c2c(NCc3cccs3)sc3c2CCC(C)C3)c1 (configuration not stated),-17,66*
Cc1ccccc1Cn1c(=O)c(CCC(=O)NC2CC2)nc2ccccc21,-18,-5
Cc1cccc(C2=NC3(CCN(CC(=O)NCc4ccc(Cl)cc4)CC3)NC2=O)c1,11,53*
Cc1cccc(CN2CCCn3nc(C(=O)NCc4ccccc4Cl)cc3C2=O)c1,-2,-2
CCc1ccc(CNC(=O)c2cc3n(n2)CCCN(Cc2cccc(F)c2)C3=O)cc1,-3,6
CC1(C)CC(=O)C2=C(C1)N(c1ccc(Br)cc1F)C(N)=C(C#N)C2c1cccs1 (configuration not stated),6,52*
O=C(CC1CCCC1)NCc1nnc2n1CCCC2,-2,-4
CC(C)(C)c1[nH]nc2c1C(c1cccc(Cl)c1)C(C#N)=C(N)O2 (configuration not stated),-5,19
CSc1ccc(CCNC(=O)c2cnn3c4c(cnc23)CC(C)CC4)cc1 (configuration not stated),-1,8
CSc1sc(C(=O)Sc2ccc(Cl)cc2)c2c1C=CCC2,4,x
Cc1ccc(C)c(S(=O)(=O)N2CCN(C)CC2)c1,1,-3
Cc1ccc(C)c(CSCC(Nc2ccc(C(=O)O)cc2[N+](=O)[O-])C(=O)O)c1 (configuration not stated),-7,5
C=CCn1c(CSc2ccccc2[N+](=O)[O-])n[nH]c1=S,60*,x
Cc1ccc(C)c(C2=NC3(CCN(C)CC3)NC(c3cc(Cl)ccc3O)C2)c1 (configuration not stated),1,98*
CC(=NCCN1CCOCC1)c1c(C(F)(F)F)[nH]n(-c2nc3ccccc3s2)c1=O,-1,2
COC(=O)c1ccccc1NC(=O)CSc1ccc2ccccc2n1,-10,-1
SMILES,Pf apPOL block,mHTT-CaM PPI inh
Cc1ccc2n1CCN(C(=O)Nc1ccccc1C(F)(F)F)C2C(C)C (configuration not stated),-1,-1
CCN(CC)CCNC(=O)CN1C(=O)/C(=C/c2ccc(Cl)cc2)Sc2ccccc21,4,59*
CC(C)(C)NC(=O)CN1CCC(c2nc(-c3cccc(F)c3)no2)CC1,-4,14
O=C1CCC(=O)N1c1ccccc1N1CCOCC1,-2,x
Cc1sc(N)nc1-c1ccc(Cl)cc1,-20,-7
CC(C)(C)N=C1Nc2ccccc2NC12CCCN(C(=O)Cc1ccccc1)C2 (configuration not stated),1,77*
O=C(Nc1ccc(Cl)c(Cl)c1)N1CCCN(Cc2ccccc2)C1,16,95*
Cc1ccccc1N=C1Nc2cc(Cl)c(Cl)cc2N[C@]12C[C@H]1CCCC(=O)N3CC[C@@H](C2)[C@@H]13,-8,86*
COc1ccc(-c2c3c(=O)n(C)c(=O)n(C)c3cn2-c2ccccc2C)cc1,54*,8

# Screening results deposited in PubChem by University of Kansas High Throughput Screening Laboratory.
